The results in this text go back to PubChem BioAssay (EPA / NIEHS).

Results filed as inconclusive are left out. Active and inactive are the calls of the source. Rule for the calls, unless noted: active = hit-call score of the fitted dose curve at least 0.9, where 1 is the maximum; inactive = score below 0.9.

Assay [1] in a line: BSK_LPS_SRB: Viability Assessment in the BioMAP Diversity Plus: LPS Assay (AID 2283079).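 Note: total protein by sulforhodamine B absorbance as a cytotoxicity measure; measured one day after compound addition.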 To be noted: primary human HUVEC with PBMC. An outline of the steps: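 HUVEC + PBMC co-culture, LPS-stimulated; compound 24 h. 10% TCA fix, 0.1% SRB stain, A560. Bidirectional fit vs DMSO.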
Read-out in assay [2]: Interleukin-1 alpha (IL1a), IL1A (gene 3552)
As to the kind of experiment: BSK_LPS_IL1a: BioMAP Diversity Plus: LPS Assay for Interleukin-1 alpha (IL1a) Biomarker Activity (AID 2283080). To be noted: primary human HUVEC with PBMC; actives raise or lower the signal. In short, it runs like this: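 HUVEC/PBMC co-culture, LPS system; 24 h after dosing; IL-1a by ELISA; gain or loss of signal fitted bidirectionally vs DMSO baseline.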

Read-out in assay [3]: Monocyte Chemoattractant Protein-1 (MCP1), CCL2 (gene 6347)
As to the kind of experiment: BSK_LPS_MCP1: BioMAP Diversity Plus: LPS Assay for Monocyte Chemoattractant Protein-1 (MCP1) Biomarker Activity (AID 2283081). To be noted: primary human HUVEC with PBMC; actives raise or lower the signal. An outline of the steps:
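ELISA read-out of MCP-1 after 24 h chemical dosing of a human umbilical vein endothelial cell/peripheral blood mononuclear cell co-culture stimulated with LPS. Gain or loss of signal fitted relative to DMSO controls.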

Assay [4] in a line: BSK_LPS_PGE2: BioMAP Diversity Plus: LPS Assay for Prostaglandin E2 (PGE2) Biomarker Activity (AID 2283082). Conditions: primary human HUVEC with PBMC; actives raise or lower the signal. In short, it runs like this:
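ELISA read-out of PGE2 from human umbilical vein endothelial cells co-cultured with peripheral blood mononuclear cells under LPS, 24 h post-dose. Gain or loss of signal scored relative to DMSO baseline.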

Read-out in assay [5]: Macrophage colony-stimulating factor (MCSF), CSF1 (gene 1435)
As to the kind of experiment: BSK_LPS_MCSF: BioMAP Diversity Plus: LPS Assay for Macrophage colony-stimulating factor (MCSF) Biomarker Activity (AID 2283083). Conditions: primary human HUVEC with PBMC; actives raise or lower the signal. In short, it runs like this:
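HUVEC + PBMC co-culture (human primary), 24 h post-dose; M-CSF by ELISA; gain/loss of signal fitted bidirectionally vs DMSO baseline.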

Read-out in assay [6]: Tissue Factor, F3 (gene 2152)
As to the kind of experiment: BSK_LPS_TissueFactor: BioMAP Diversity Plus: LPS Assay for Tissue Factor Biomarker Activity (AID 2283084). Conditions: primary human HUVEC with PBMC; actives raise or lower the signal. In short, it runs like this: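 HUVEC/PBMC co-culture, LPS-activated; CD142 ELISA read 24 h post-dose; bidirectional curve fit vs DMSO negative control.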

Read-out in assay [7]: Tumor necrosis factor (Homo sapiens) (UniProt P01375)
As to the kind of experiment: BSK_LPS_TNFa: BioMAP Diversity Plus: LPS Assay for Tumour Necrosis Factor alpha (TNFa) Biomarker Activity (AID 2283085).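 For AC50: TNFa protein level quantified by ELISA in the co-culture.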 Conditions: primary human HUVEC with PBMC; actives raise or lower the signal. An outline of the steps: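 HUVEC/PBMC co-culture, LPS-stimulated; 24 h post-dose; TNFa by ELISA; gain or loss of signal fitted bidirectionally vs DMSO baseline.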

Read-out in assay [8]: Vascular cell adhesion molecule 1 (VCAM1), VCAM1 (gene 7412)
Nature of the assay: BSK_LPS_VCAM1: BioMAP Diversity Plus: LPS Assay for Vascular cell adhesion molecule 1 (VCAM1) Biomarker Activity (AID 2283086). To be noted: primary human HUVEC with PBMC; actives raise or lower the signal. An outline of the steps:
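ELISA read-out of VCAM-1 at 24 h post-dosing in an LPS-driven HUVEC/PBMC primary human co-culture; gain or loss of signal fitted bidirectionally against DMSO baseline. Cytotoxicity tracked in parallel cultures by SRB total-protein staining.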

Read-out in assay [9]: CD38, CD38 (gene 952)
As to the kind of experiment: BSK_SAg_CD38: BioMAP Diversity Plus: SAg Assay for CD38 Biomarker Activity (AID 2283087). Conditions: primary human HUVEC with PBMC; actives raise or lower the signal. In short, it runs like this:
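Measures CD38 on a human endothelial/PBMC co-culture driven by SEB and TSST-1, 24 h after compound exposure, using ELISA with fluorescence detection; DMSO defines baseline for bidirectional curve fitting.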

Read-out in assay [10]: CD40, CD40 (gene 958)
As to the kind of experiment: BSK_SAg_CD40: BioMAP Diversity Plus: SAg Assay for CD40 Biomarker Activity (AID 2283088). To be noted: primary human HUVEC with PBMC; actives raise or lower the signal. In short, it runs like this:
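HUVEC/PBMC co-culture, 24 h post-dose; CD40 by ELISA, fluorescence intensity; bidirectional fit vs DMSO negative control.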

Read-out in assay [11]: Monocyte Chemoattractant Protein-1 (MCP1), CCL2 (gene 6347)
Nature of the assay: BSK_SAg_MCP1: BioMAP Diversity Plus: SAg Assay for Monocyte Chemoattractant Protein-1 (MCP1) Biomarker Activity (AID 2283090). Conditions: primary human HUVEC with PBMC; actives raise or lower the signal. In short, it runs like this:
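Values derive from bidirectional fitting of ELISA-measured MCP1 against DMSO controls. Readings were taken 24 h after dosing human vascular endothelial cells co-cultured with peripheral blood mononuclear cells under superantigen stimulation.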

Read-out in assay [12]: E-selectin (Homo sapiens) (UniProt P16581)
Nature of the assay: BSK_SAg_Eselectin: BioMAP Diversity Plus: SAg Assay for Eselectin Biomarker Activity (AID 2283091). Conditions: primary human HUVEC with PBMC; actives raise or lower the signal. In short, it runs like this:
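E-selectin ELISA readout at 24 h post-dosing in human umbilical vein endothelial cell/PBMC co-culture; gain or loss of signal fitted relative to DMSO baseline.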

Read-out in assay [13]: Monokine induced gamma interferon (MIG), CXCL9 (gene 4283)
Nature of the assay: BSK_SAg_MIG: BioMAP Diversity Plus: SAg Assay for Monokine induced gamma interferon (MIG) Biomarker Activity (AID 2283092). To be noted: primary human HUVEC with PBMC; actives raise or lower the signal. An outline of the steps:
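HUVEC plus human PBMC co-culture, chemicals dosed and MIG (CXCL9) quantified by ELISA at 24 h. Bidirectional curve fitting against DMSO as negative control and baseline, so both gain and loss of signal count as activity.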

Assay [14] is described as follows: BSK_SAg_PBMCCytotoxicity: PBMC Cytotoxicity Assessment in the BioMAP Diversity Plus: SAg Assay (AID 2283093).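 For AC50: PBMC superantigen activated with SEB plus TSST-1 one hour after compound addition.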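 Note: fitted both ways against DMSO so a hit may be loss or gain of signal.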 Conditions: primary human HUVEC with PBMC. An outline of the steps: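 PBMC viability by Alamar Blue reduction, fluorescence read at 546/580 nm after 6 h dye exposure. Cells were dosed 1 h before SEB plus TSST-1 activation (20 ng/mL final each), then held 90 h; endothelial/PBMC human co-culture.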

Read-out in assay [15]: Interleukin-8 (IL8), CXCL8 (gene 3576)
As to the kind of experiment: BSK_SAg_IL8: BioMAP Diversity Plus: SAg Assay for Interleukin-8 (IL8) Biomarker Activity (AID 2283094). To be noted: primary human HUVEC with PBMC; actives raise or lower the signal. In short, it runs like this:
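HUVEC/PBMC co-culture, 24 h post-dose; IL-8 by ELISA. Gain or loss of signal fitted bidirectionally vs DMSO baseline.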

A short description of assay [16]: BSK_SAg_Proliferation: Cell Proliferation Assessment in the BioMAP Diversity Plus: SAg Assay (AID 2283095).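 Note: relative cell number as total protein by SRB absorbance in sub-confluent culture.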 To be noted: primary human HUVEC with PBMC. In short, it runs like this: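 HUVEC/PBMC co-culture, 96-well. TCA-fixed (10%), 0.1% SRB stain, A560 at 96 h. Protein content used as viability readout; bidirectional fitting vs DMSO control.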
A short description of assay [17]: BSK_SAg_SRB: Viability Assessment in the BioMAP Diversity Plus: SAg Assay (AID 2283096).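 Note: cells read one day after compound addition; hits may be either gain or loss of signal compared with DMSO.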 To be noted: primary human HUVEC with PBMC. In short, it runs like this:
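Compounds were added to a human vascular co-culture of umbilical vein endothelium and PBMC. After 24 h, parallel cultures were fixed with 10% TCA, stained with 0.1% sulforhodamine B and read at 560 nm. Gain or loss of signal was fitted relative to DMSO.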

For assay [18], the target named is human CYP19A1, CYP19A1 (gene 1588) (UniProt P11511). Nature of the assay: NVS_ADME_hCYP19A1: NovaScreen (NVS) CYP450-related Enzyme Activity (ADME) Assay for human CYP19A1 (AID 2283098; active = hit-call score of the fitted dose curve at least 0.9, where 1 is the maximum). In short, it runs like this: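 Fluorescence intensity read-out; activity taken as signal loss relative to acetonitrile vehicle. Extracted enzyme, specific substrate, no cells, 0.5 h exposure. Duplicate single-point screen at 10 uM, then concentration–response follow-up for actives.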

Read-out in assay [19]: CD69, CD69 (gene 969)
Nature of the assay: BSK_SAg_CD69: BioMAP Diversity Plus: SAg Assay for CD69 Biomarker Activity (AID 2283089). To be noted: primary human HUVEC with PBMC; actives raise or lower the signal. An outline of the steps:
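HUVEC co-cultured with PBMC were dosed with chemical, and CD69 was measured by ELISA with fluorescence read-out 24 h later. Bidirectional curve fitting used DMSO as negative control and activity baseline.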

Tumor necrosis factor (Homo sapiens), sequence (P01375 whole entry, looked up): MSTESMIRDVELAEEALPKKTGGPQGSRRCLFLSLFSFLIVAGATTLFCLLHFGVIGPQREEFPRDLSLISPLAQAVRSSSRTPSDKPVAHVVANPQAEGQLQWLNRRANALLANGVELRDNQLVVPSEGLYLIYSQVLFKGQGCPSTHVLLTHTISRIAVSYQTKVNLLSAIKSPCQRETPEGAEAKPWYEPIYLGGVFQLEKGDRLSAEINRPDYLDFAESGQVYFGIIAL
human CYP19A1, CYP19A1 (gene 1588), sequence (P11511 whole entry, looked up): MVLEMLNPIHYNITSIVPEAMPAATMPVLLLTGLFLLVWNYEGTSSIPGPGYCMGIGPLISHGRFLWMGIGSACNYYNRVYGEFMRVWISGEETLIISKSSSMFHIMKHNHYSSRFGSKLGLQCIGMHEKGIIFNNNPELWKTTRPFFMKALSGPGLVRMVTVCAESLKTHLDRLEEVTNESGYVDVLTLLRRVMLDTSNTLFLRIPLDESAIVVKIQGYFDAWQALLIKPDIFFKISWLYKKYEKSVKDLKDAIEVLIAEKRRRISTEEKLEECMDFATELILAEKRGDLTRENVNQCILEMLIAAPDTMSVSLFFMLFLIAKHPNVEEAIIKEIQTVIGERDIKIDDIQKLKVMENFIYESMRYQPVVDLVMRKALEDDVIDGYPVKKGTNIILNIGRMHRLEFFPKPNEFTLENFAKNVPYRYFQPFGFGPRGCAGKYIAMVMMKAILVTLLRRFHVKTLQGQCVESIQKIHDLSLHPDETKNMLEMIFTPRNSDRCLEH
E-selectin (Homo sapiens), sequence (P16581 whole entry, looked up): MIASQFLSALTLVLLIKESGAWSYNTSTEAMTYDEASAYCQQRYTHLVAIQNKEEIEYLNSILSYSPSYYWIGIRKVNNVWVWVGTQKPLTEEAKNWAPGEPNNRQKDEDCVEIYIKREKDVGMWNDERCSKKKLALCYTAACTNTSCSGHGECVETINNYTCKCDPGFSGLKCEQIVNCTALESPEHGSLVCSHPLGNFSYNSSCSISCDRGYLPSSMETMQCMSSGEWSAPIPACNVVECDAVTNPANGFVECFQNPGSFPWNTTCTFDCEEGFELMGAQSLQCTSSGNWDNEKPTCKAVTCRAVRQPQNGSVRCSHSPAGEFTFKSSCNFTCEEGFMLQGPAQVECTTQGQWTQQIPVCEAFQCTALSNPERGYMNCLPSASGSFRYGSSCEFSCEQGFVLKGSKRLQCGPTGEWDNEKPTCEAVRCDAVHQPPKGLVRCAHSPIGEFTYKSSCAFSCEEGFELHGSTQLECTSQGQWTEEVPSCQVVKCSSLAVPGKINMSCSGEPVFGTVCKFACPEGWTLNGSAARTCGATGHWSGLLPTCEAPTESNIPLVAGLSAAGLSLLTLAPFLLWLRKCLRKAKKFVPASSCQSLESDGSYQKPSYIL

Consider `CCC(C)OC(=O)N1CCCCC1CCO` (stereo not drawn), for which the result in [1], in assay [2], in assay [3], in [4], in assay [5] and in assay [6] was inactive. Besides, the outcome in assay [7], in [8], in [9], in assay [10], in [11] and in assay [12] was inactive. For the same compound, the result in assay [13], in [14], in assay [15], in assay [16] and in assay [17] was inactive.
Consider `O=C(c1ccccc1)C1CCCCC1`, for which the result in assay [1], in [2], in assay [3], in assay [4], in assay [5] and in assay [6] was inactive. The result in [7], in [8], in assay [9], in assay [10], in assay [11] and in [12] was inactive. The result in assay [13], in assay [14], in assay [15], in assay [16], in assay [17] and in [18] was inactive.
For orientation: AC50 means the midpoint of the concentration-response curve, whichever way the signal moves. Regarding `CCN(Cc1c(F)cccc1Cl)c1c([N+](=O)[O-])cc(C(F)(F)F)cc1[N+](=O)[O-]`, the AC50 in assay [1] is 14.1 µM (active); in assay [5], 11.6 µM (active); in assay [9], 8.9 µM (active); in assay [14], 8.35 µM (active); in [15] it was 8.25 µM (active); in assay [16], 20 µM (active). Also, the AC50 in assay [17] was 11.4 µM (active). Also, the result in [2], in [3], in assay [4], in [6], in [7] and in assay [8] was inactive. The outcome in [10], in [11], in assay [12] and in assay [13] was inactive.
As for `COC(=O)CSc1cc(N=c2sc(=O)n3n2CCCC3)c(F)cc1Cl`, the outcome in assay [1], in assay [2], in [3], in assay [4], in assay [5] and in assay [6] was inactive. In addition, the outcome in [8], in [9], in assay [10], in [11], in [12] and in [13] was inactive. Besides, the outcome in assay [14], in assay [15], in [16], in assay [17] and in assay [18] was inactive. Moreover, in assay [7], the concentration at half-maximal activity (AC50) is 9.6 µM (active).
Take `C[C@]12C[C@H](O)[C@H]3[C@@H](CCC4=CC(=O)CC[C@@]43C)[C@@H]1CC[C@@H]2C(=O)CO`: the result in assay [1], in assay [2], in [3], in [4], in [6] and in assay [7] was inactive. Moreover, the result in assay [8], in [9], in assay [10], in assay [19], in assay [11] and in assay [12] was inactive. The result in [13], in [14], in assay [15], in assay [16], in assay [17] and in [18] was inactive.
